# Source: the supplement of paper PMC8728848
# The entries come from a sample that favours the strongest signals as a whole.
# B1: DrGal3 (Danio rerio) (protein)
# chain: MDLSDALDAPPQQNNQQAGGPVWPGQPANPVWPGQPANPTWPGQPNQPAWPGQPNQQWPGQPGQPTAPGWPGPAPQTGPYGAPGQAPQVLTVPLDFPLQNGAYNKMLITINGEVKPNAKQFTVNLRRGNDIAFHINPRFSEGGKPVIVRNSMIGNNWGREERELPSFPFVPGKPFEMKILITDTEYKVAVNKSHLLEFKHRVFELNQITGLSIYNDVTLSTVNVETLQ
# Assays:
# Assay in all cases: glycan array binding signal (z-score within array); higher = stronger binding
# Conditions in all cases: glycan notation: IUPAC condensed, linker removed
# [1] = biological target: Gal(b1-4)GlcNAc(b1-3)Gal(b1-4)GlcNAc(b1-3)Gal(b1-4)GlcNAc(b1-3)Gal(b1-4)GlcNAc(b1-3)Gal(b1-4)GlcNAc(b1-2)Man(a1-3)[Gal(b1-4)GlcNAc(b1-3)Gal(b1-4)GlcNAc(b1-3)Gal(b1-4)GlcNAc(b1-3)Gal(b1-4)GlcNAc(b1-3)Gal(b1-4)GlcNAc(b1-2)Man(a1-6)]Man(b1-4)GlcNAc(b1-4)[Fuc(a1-6)]GlcNAc
# Method in brief: (§1)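 Glycan array binding is given as a within-array Z-score, which can be read as non-binding when negative. The arrays, 3228 of them, came from the Consortium for Functional Glycomics database and were retained only where the protein sequence was available. Z-scores were averaged across arrays of the same protein sequence at different concentrations or buffers and across linkers.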
# [2] = biological target: Gal(b1-4)GlcNAc(b1-3)Gal(b1-4)GlcNAc(b1-3)Gal(b1-4)GlcNAc(b1-3)Gal(b1-4)GlcNAc(b1-3)Gal(b1-4)GlcNAc(b1-2)[Gal(b1-4)GlcNAc(b1-3)Gal(b1-4)GlcNAc(b1-3)Gal(b1-4)GlcNAc(b1-3)Gal(b1-4)GlcNAc(b1-3)Gal(b1-4)GlcNAc(b1-6)]Man(a1-6)[Gal(b1-4)GlcNAc(b1-3)Gal(b1-4)GlcNAc(b1-3)Gal(b1-4)GlcNAc(b1-3)Gal(b1-4)GlcNAc(b1-3)Gal(b1-4)GlcNAc(b1-2)Man(a1-3)]Man(b1-4)GlcNAc(b1-4)[Fuc(a1-6)]GlcNAc
# Method in brief: as §1
# [3] = biological target: Gal(b1-4)GlcNAc(b1-3)Gal(b1-4)GlcNAc(b1-3)Gal(b1-4)GlcNAc(b1-3)Gal(b1-4)GlcNAc(b1-3)Gal(b1-4)GlcNAc(b1-3)Gal(b1-4)GlcNAc(b1-2)Man(a1-3)[Gal(b1-4)GlcNAc(b1-3)Gal(b1-4)GlcNAc(b1-3)Gal(b1-4)GlcNAc(b1-3)Gal(b1-4)GlcNAc(b1-3)Gal(b1-4)GlcNAc(b1-3)Gal(b1-4)GlcNAc(b1-2)Man(a1-6)]Man(b1-4)GlcNAc(b1-4)GlcNAc
# Method in brief: as §1
# [4] = biological target: Gal(b1-4)GlcNAc(b1-6)GalNAc
# Method in brief: as §1
# GalNAc6S(b1-4)GlcNAc = biological target: GalNAc6S(b1-4)GlcNAc
# Method in brief: as §1
# [5] = biological target: GlcNAc(a1-4)Gal(b1-4)GlcNAc
# Method in brief: as §1
# [6] = biological target: GlcNAc(b1-2)[GlcNAc(b1-4)]Man(a1-3)[GlcNAc(b1-4)][GlcNAc(b1-2)[GlcNAc(b1-6)]Man(a1-6)]Man(b1-4)GlcNAc(b1-4)GlcNAc
# Method in brief: as §1
# [7] = biological target: GlcNAc(b1-2)[GlcNAc(b1-6)]Man(a1-6)[GlcNAc(b1-4)][GlcNAc(b1-2)Man(a1-3)]Man(b1-4)GlcNAc(b1-4)GlcNAc
# Method in brief: as §1
# GlcNAc(b1-3)Gal(b1-4)Glc = biological target: GlcNAc(b1-3)Gal(b1-4)Glc
# Method in brief: as §1
# [8] = biological target: GlcNAc(b1-3)Gal(b1-4)GlcNAc(b1-3)Gal(b1-4)GlcNAc(b1-3)Gal(b1-4)GlcNAc(b1-2)Man(a1-3)[GlcNAc(b1-3)Gal(b1-4)GlcNAc(b1-3)Gal(b1-4)GlcNAc(b1-3)Gal(b1-4)GlcNAc(b1-2)Man(a1-6)]Man(b1-4)GlcNAc(b1-4)[Fuc(a1-6)]GlcNAc
# Method in brief: as §1
# [9] = biological target: GlcNAc(b1-3)Gal(b1-4)GlcNAc(b1-3)Gal(b1-4)GlcNAc(b1-3)Gal(b1-4)GlcNAc(b1-3)Gal(b1-4)GlcNAc(b1-2)Man(a1-3)[GlcNAc(b1-3)Gal(b1-4)GlcNAc(b1-3)Gal(b1-4)GlcNAc(b1-3)Gal(b1-4)GlcNAc(b1-3)Gal(b1-4)GlcNAc(b1-2)Man(a1-6)]Man(b1-4)GlcNAc(b1-4)GlcNAc
# Method in brief: as §1
# [10] = biological target: GlcNAc(b1-3)Gal(b1-4)GlcNAc(b1-3)Gal(b1-4)GlcNAc(b1-3)Gal(b1-4)GlcNAc(b1-3)Gal(b1-4)GlcNAc(b1-2)Man(a1-3)[GlcNAc(b1-3)Gal(b1-4)GlcNAc(b1-3)Gal(b1-4)GlcNAc(b1-3)Gal(b1-4)GlcNAc(b1-3)Gal(b1-4)GlcNAc(b1-2)Man(a1-6)]Man(b1-4)GlcNAc(b1-4)[Fuc(a1-6)]GlcNAc
# Method in brief: as §1
# [11] = biological target: GlcNAc(b1-3)Gal(b1-4)GlcNAc(b1-3)Gal(b1-4)GlcNAc(b1-3)Gal(b1-4)GlcNAc(b1-3)Gal(b1-4)GlcNAc(b1-2)[GlcNAc(b1-3)Gal(b1-4)GlcNAc(b1-3)Gal(b1-4)GlcNAc(b1-3)Gal(b1-4)GlcNAc(b1-3)Gal(b1-4)GlcNAc(b1-6)]Man(a1-6)[GlcNAc(b1-3)Gal(b1-4)GlcNAc(b1-3)Gal(b1-4)GlcNAc(b1-3)Gal(b1-4)GlcNAc(b1-3)Gal(b1-4)GlcNAc(b1-2)Man(a1-3)]Man(b1-4)GlcNAc(b1-4)[Fuc(a1-6)]GlcNAc
# Method in brief: as §1
# [12] = biological target: Man(a1-2)Man(a1-3)[Man(a1-6)]Man(a1-6)[Man(a1-2)Man(a1-3)]Man(b1-4)GlcNAc(b1-4)GlcNAc
# Method in brief: as §1
# [13] = biological target: Neu5Ac(a2-3)Gal(b1-4)GlcNAc6S
# Method in brief: as §1
# [14] = biological target: Neu5Ac(a2-3)[Neu5Ac(a2-6)]GalNAc
# Method in brief: as §1
# [15] = biological target: Neu5Ac(a2-6)Gal(b1-4)GlcNAc
# Method in brief: as §1
# [16] = biological target: Neu5Ac(a2-6)Gal(b1-4)GlcNAc(b1-2)[Neu5Ac(a2-6)Gal(b1-4)GlcNAc(b1-4)]Man(a1-3)[GlcNAc(b1-4)][Neu5Ac(a2-6)Gal(b1-4)GlcNAc(b1-4)Man(a1-6)]Man(b1-4)GlcNAc(b1-4)GlcNAc
# Method in brief: as §1
# [17] = biological target: Neu5Ac(a2-6)Gal(b1-4)GlcNAc(b1-3)Gal(b1-4)GlcNAc
# Method in brief: as §1
# [18] = biological target: Neu5Ac(a2-6)Gal(b1-4)GlcNAc(b1-3)Gal(b1-4)GlcNAc(b1-3)Gal(b1-4)GlcNAc
# Method in brief: as §1
# [19] = biological target: Neu5Ac(a2-6)Gal(b1-4)GlcNAc(b1-3)Gal(b1-4)GlcNAc(b1-3)[Neu5Ac(a2-6)Gal(b1-4)GlcNAc(b1-3)Gal(b1-4)GlcNAc(b1-6)]GalNAc
# Method in brief: as §1
# [20] = biological target: Neu5Ac(a2-8)Neu5Ac(a2-3)Gal(b1-4)Glc
# Method in brief: as §1
# [21] = biological target: Neu5Ac(a2-8)Neu5Ac(a2-8)Neu5Ac(a2-3)Gal(b1-4)Glc
# Method in brief: as §1
# [22] = biological target: Neu5Gc(a2-3)Gal(b1-4)[Fuc(a1-3)]GlcNAc
# Method in brief: as §1
# Neu5Gc(a2-6)GalNAc = biological target: Neu5Gc(a2-6)GalNAc
# Method in brief: as §1
binder,measurement,setting,value
B1,glycan array binding signal (z-score),[1],4.37
same,glycan array binding signal (z-score),[2],5.52
same,glycan array binding signal (z-score),[3],5.72
same,glycan array binding signal (z-score),[4],-0.192
same,glycan array binding signal (z-score),GalNAc6S(b1-4)GlcNAc,-0.282
same,glycan array binding signal (z-score),[5],-0.256
same,glycan array binding signal (z-score),[6],-0.297
same,glycan array binding signal (z-score),[7],-0.243
same,glycan array binding signal (z-score),GlcNAc(b1-3)Gal(b1-4)Glc,-0.284
same,glycan array binding signal (z-score),[8],6.12
same,glycan array binding signal (z-score),[9],5.4
same,glycan array binding signal (z-score),[10],5.55
same,glycan array binding signal (z-score),[11],3.29
same,glycan array binding signal (z-score),[12],-0.249
same,glycan array binding signal (z-score),[13],-0.189
same,glycan array binding signal (z-score),[14],-0.275
same,glycan array binding signal (z-score),[15],-0.257
same,glycan array binding signal (z-score),[16],-0.234
same,glycan array binding signal (z-score),[17],-0.25
same,glycan array binding signal (z-score),[18],0.971
same,glycan array binding signal (z-score),[19],-0.107
same,glycan array binding signal (z-score),[20],-0.271
same,glycan array binding signal (z-score),[21],-0.195
same,glycan array binding signal (z-score),[22],-0.086
same,glycan array binding signal (z-score),Neu5Gc(a2-6)GalNAc,-0.254
